Activity calls are given as the source filed them.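 Rule for the calls, unless noted: active = inhibition at or above 50% at 10 µM; inactive = inhibition below 50%.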 Where a SMILES comes first, the peptide text is derived from it. The star is where a group is joined. Boc = CC(C)(C)OC(=O)*
Assays:
[1] = inhibitors of TNFa-induced NFkB p65 translocation, primary screen, imaging, HUVEC, MLSMR starter and 10KST1 sets (AID 438;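 active = inhibition above 20% together with a positive visual image hit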;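 note: compound added about 3h40 before a 20 min TNFalpha stimulation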;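 for inhibition: signal is the nuclear over cytoplasmic p65 intensity ratio per well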); conditions: HUVEC TNFa-induced p65 nuclear translocation; cell count: measured here: nuclei count (cytotoxicity indicator), at 2.08 µM; inhibition: at 2 µM, stronger effect = higher value, 0% TNFa-plus-vehicle, 100% no-TNFa wells
[2] = reduction of polyQ htt aggregates in cells – imaging, exon1htt(103Q)mCFP cells, high-content imaging, primary screen (AID 483;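 active = visual image review flags a hit and inhibition of aggregation exceeds 20%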;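 note: compound exposure lasted 3 days before fixation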;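 for nuclei count: percent of the per-plate median nuclei count of sample wells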); conditions: exon1htt(103Q)mCFP cell line, aggregate imaging, at 2 µM; inhibition of aggregation: stronger effect = higher value; nuclei count: measured here: cell count, toxicity
[3] = endothelial E-selectin expression blockers – imaging, HUVEC, immunofluorescence, MLSMR starter and 10KST1 sets, primary screen (AID 487;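 active = visually confirmed hit in the image check and inhibition above 20%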;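 for inhibition: signal is fraction of cell area covered by stained E-selectin grains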;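 for nuclei count: 100% = median nuclei count of all wells on the same plate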); conditions: HUVEC TNFalpha-induced E-selectin immunofluorescence imaging, at 2 µM; inhibition: stronger effect = higher value; nuclei count: measured here: cell number, toxicity
[4] = target: Voltage-gated potassium channel subunit beta-2 (Rattus norvegicus) (UniProt P62483); test: inhibitors of rat Kvbeta2 reductase activity – biochemical, NADPH fluorescence, primary screen (AID 622;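 active = fluorescence slope higher than the sample average by over 3 SD, cut at about -0.22 in these data, passing the limit was not always enough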;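 note: slope of raw intensity against log time taken from 70 to 1610 s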); conditions: recombinant KvBeta, 4-cyanobenzaldehyde reduction, at 10 µM, stronger effect = higher value
[5] = target: Voltage-gated potassium channel subunit beta-2 (Rattus norvegicus) (UniProt P62483); test: enhancers of rat Kvbeta2 NADPH turnover – biochemical, NADPH fluorescence, primary screen (AID 623;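 active = NADPH fluorescence slope more negative than the mean of all samples by about 3 SD, 99.7% confidence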;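 note: fluorescence intensity change per second fitted from 20 to 320 s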); conditions: Recombinant KvBeta, NADPH fluorescence decrease slope, 10 min; at 10 µM; stronger effect = lower value
[6] = target: Alpha-2C adrenergic receptor (Homo sapiens) (UniProt P18825); test: compounds altering alpha2C-coupled GIRK flux – cell-based, HEK293 alpha2C/GIRK1/2, thallium flux, primary screen (AID 624;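 active = fluorescence slope after compound addition differing from the mean of all screened samples at 99.7% confidence, in either direction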;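 note: slope of fluorescence ratio to pre-addition baseline per second over 15 to 24 s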); conditions: thallium flux BTC fluorescence, at 10 µM, actives lie on both sides
[7] = blockers of RIG-like receptor reporter activation – cell-based, Sendai virus stimulus, luciferase, 10K MLSCN set, TLR/RLR signaling modifier project, primary screen (AID 602276); conditions: HEK293 RL24 IRF3 luciferase reporter, at 10 µM, stronger effect = higher value;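 note: firefly luciferase from ISG56 promoter only with Renilla not read in this screen; 0% = Sendai virus plus DMSO and 100% = medium plus DMSO without virus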
[8] = TLR3 IRF3 reporter activation blockers – cell-based, poly I:C stimulus, luciferase, 10K MLSCN set, primary screen (AID 602277;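 active = inhibition of the reporter signal at or above 50%; inactive = inhibition below 50%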); conditions: HEK293-TLR3 RL24 IRF3 luciferase reporter, at 10 µM, stronger effect = higher value

Voltage-gated potassium channel subunit beta-2 (Rattus norvegicus), sequence (P62483 whole entry, looked up): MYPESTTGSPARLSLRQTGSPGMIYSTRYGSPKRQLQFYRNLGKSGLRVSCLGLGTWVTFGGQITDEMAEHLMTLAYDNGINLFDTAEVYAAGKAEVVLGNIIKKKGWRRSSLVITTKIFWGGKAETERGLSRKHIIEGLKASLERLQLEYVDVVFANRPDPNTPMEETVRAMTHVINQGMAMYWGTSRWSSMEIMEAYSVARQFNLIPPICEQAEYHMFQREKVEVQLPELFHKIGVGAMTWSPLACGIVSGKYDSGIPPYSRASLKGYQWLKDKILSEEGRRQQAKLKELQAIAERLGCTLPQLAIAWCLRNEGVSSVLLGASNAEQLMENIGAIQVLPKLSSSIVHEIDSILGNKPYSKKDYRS
Alpha-2C adrenergic receptor (Homo sapiens), sequence (P18825 whole entry, looked up): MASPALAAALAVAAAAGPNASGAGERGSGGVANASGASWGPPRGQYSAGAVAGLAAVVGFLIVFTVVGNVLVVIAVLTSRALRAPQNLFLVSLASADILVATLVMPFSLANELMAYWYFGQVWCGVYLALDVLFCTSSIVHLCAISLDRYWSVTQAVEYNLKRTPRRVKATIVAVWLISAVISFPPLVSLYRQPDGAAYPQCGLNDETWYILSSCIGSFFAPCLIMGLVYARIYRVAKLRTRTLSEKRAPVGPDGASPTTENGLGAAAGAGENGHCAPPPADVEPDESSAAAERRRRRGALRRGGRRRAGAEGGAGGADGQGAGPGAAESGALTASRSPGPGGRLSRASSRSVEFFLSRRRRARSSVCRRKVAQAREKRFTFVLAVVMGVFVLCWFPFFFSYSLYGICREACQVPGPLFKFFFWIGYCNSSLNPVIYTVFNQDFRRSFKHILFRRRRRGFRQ

| Compound | cell count [1] | inhibition [1] | inhibition of aggregation [2] | nuclei count [2] [%] | inhibition [3] | nuclei count [3] [%] | fluorescence slope [4] | NADPH fluorescence slope [5] | slope [6] | inhibition [7] | inhibition [8] |
| --- | --- | --- | --- | --- | --- | --- | --- | --- | --- | --- | --- |
| O=C(/C=C1\NC2(CCCC2)Cc2ccccc21)N1CCOCC1 | 637 | -1.6% (inactive) | -19.3% (inactive) | 88.6 | -93.5% (inactive) | 134 | -0.534 (inactive) | -4.8e-05 (inactive) | 0.00501 (inactive) | 14.1% (inactive) | 16.1% (inactive) |
| CCN(CC)c1nc2nonc2nc1N(CC)CC | 314 | -11.8% (inactive) | -1.5% (inactive) | 100 | -12.1% (inactive) | 94.7 | -0.446 (inactive) | -5.6e-05 (inactive) | 0.00553 (inactive) | 14.3% (inactive) | 21.8% (inactive) |
| CCn1c(SCC(=O)C(C)(C)C)nnc1-c1cnccn1 | 581 | 6.5% (inactive) | 9.1% (inactive) | 98.5 | -27.3% (inactive) | 100 | -0.51 (inactive) | -6.4e-06 (inactive) | 0.00526 (inactive) | 2.48% (inactive) | 1.65% (inactive) |
| CC1CCCCC1NC(=O)CN1CCN(Cc2ccccc2Cl)C1=O (centres undefined) | 667 | -0.2% (inactive) | 10.7% (inactive) | 64.8 | -22.2% (inactive) | 98.9 | -0.455 (inactive) | -6.3e-05 (inactive) | 0.00454 (inactive) | 10.1% (inactive) | 20.3% (inactive) |
| O=C(NCc1ccco1)C1(S(=O)(=O)c2ccc(Cl)cc2)CC1 | 412 | 1.1% (inactive) | -16% (inactive) | 120 | -100% (inactive) | 115 | -0.639 (inactive) | 2e-05 (inactive) | 0.00602 (inactive) | 16.2% (inactive) | 32.7% (inactive) |
| CSCCC(NC(=O)OC(C)(C)C)C(=O)NC(CC(C)C)C(N)=O (stereo not drawn) (Boc-Met-Leu-NH2; configuration not given here) | 396 | -2.1% (inactive) | -0.6% (inactive) | 114 | 7.9% (inactive) | 101 | -0.577 (inactive) | 3.1e-05 (inactive) | 0.00653 (inactive) | 5.67% (inactive) | 22% (inactive) |
| Cc1oc(-c2ccccc2F)nc1CS(=O)(=O)CC(=O)NCCCN1CCc2ccccc2C1 | 649 | 11% (inactive) | 16.1% (inactive) | 68.5 | 27.9% (inactive) | 108 | -0.508 (inactive) | -5.3e-07 (inactive) | 0.00532 (inactive) | 10.5% (inactive) | 18.8% (inactive) |
| CCOC(=O)c1cc2c(=O)n3cccc(C)c3nc2n(CC2CCCO2)c1=NC(C)=O (centres undefined) | 435 | 28.2% (inactive) | -1.4% (inactive) | 117 | -17.2% (inactive) | 114 | -0.295 (inactive) | -2.5e-05 (inactive) | 0.00401 (inactive) | 3.59% (inactive) | 8.19% (inactive) |
| c1ccc(-n2ncc3c(NC4CCCCCC4)ncnc32)cc1 | 691 | -0.3% (inactive) | 3.1% (inactive) | 115 | -56.3% (inactive) | 122 | -0.547 (inactive) | -1.1e-06 (inactive) | 0.007 (inactive) | -49.7% (inactive) | -136% (inactive) |
| CC(NC(=O)COc1ccc(Br)cc1)C(=O)O (centres undefined) | 434 | 6% (inactive) | 4.7% (inactive) | 100 | -149% (inactive) | 136 | -0.439 (inactive) | -1.3e-05 (inactive) | 0.00364 (inactive) | 10.1% (inactive) | 24.7% (inactive) |
| CCOC(=O)c1[nH]c(C)c(C(=O)NCc2ccccn2)c1C | 664 | -2.8% (inactive) | -6.6% (inactive) | 87.7 | -173% (inactive) | 114 | -0.51 (inactive) | -0.000223 (inactive) | 0.00562 (inactive) | 17.5% (inactive) | 14.1% (inactive) |
| CCC(Sc1nc(-c2ccccc2)c(C#N)c(=O)[nH]1)C(=O)Nc1cc(C)on1 (centres undefined) | 327 | 2.5% (inactive) | -9.8% (inactive) | 115 | -74.9% (inactive) | 127 | -0.357 (inactive) | -1.8e-05 (inactive) | 0.00594 (inactive) | 6.22% (inactive) | 7.77% (inactive) |
| CCCn1c(C)cc(C(=O)COc2ncnc3sccc23)c1C | 312 | 2.9% (inactive) | 11.2% (inactive) | 65.8 | -66.8% (inactive) | 115 | -0.556 (inactive) | 2.3e-05 (inactive) | 0.00512 (inactive) | -64% (inactive) | -108% (inactive) |
| Cc1ccc(C(=O)NC(Cc2c[nH]c3ccccc23)C(=O)O)o1 (centres undefined) | 507 | 4.3% (inactive) | -3.1% (inactive) | 110 | -25% (inactive) | 120 | -0.485 (inactive) | 5.1e-05 (inactive) | 0.0112 (active) | -7.86% (inactive) | 22.8% (inactive) |

From PubChem BioAssay
